The values that follow come from PubChem BioAssay (Tox21).

A number with no mark means an inactive call. Results filed as inconclusive are left out. Calls of active or inactive are those of the source. Calls come from the whole dose curve; as a rule, active = well fitted curve in the direction sought with a large enough effect in the repeat runs; inconclusive = weak or mixed curves; inactive = no such curve, though single readings can be large; an effect the other way counts as inactive or inconclusive.

For experiment [1], the target named is Nuclear receptor subfamily 1 group I member 2 (Homo sapiens) (UniProt O75469). Nature of the experiment: Human pregnane X receptor (PXR) small molecule agonists, qHTS assay (AID 1346982). For activation: % is set by controls: 0 for no effect and ±100 for the full control effect. Note: nearly all actives have a fitted effect of over 35% in size. Note: potency is the fitted concentration of half-maximal effect. A digest of the protocol: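 After plating in 5% charcoal-stripped FBS and a 5 hr rest, PXR-Luc HepG2 cells received compounds in DMSO. Following 24 hr at 37 C, ONE-Glo was added and light output read.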

Experiment [2] deals with Cytochrome P450 2C19 (Homo sapiens) (UniProt P33261). Nature of the experiment: Cytochrome P450 Family 2 Subfamily C Member 19 (CYP2C19) small molecule antagonists: luciferase reporter qHTS assay (AID 1671197). Note: nearly all actives have a fitted effect of over 65% in size. Note: potency is the fitted concentration of half-maximal effect. The essentials:
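Enzyme-substrate mix with proluciferin substrate (P450-Glo CYP2C19 system) preincubated with compounds 10 min at room temperature; NADPH regeneration solution added, 37C for 1 h; detection reagent stops reaction, luminescence read after 20 min. Ketoconazole positive control.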

Experiment [3] has as its target Cytochrome P450 2C9 (Homo sapiens) (UniProt P11712). The experiment is described as follows: Cytochrome P450 Family 2 Subfamily C Member 9 (CYP2C9) small molecule antagonists: luciferase reporter qHTS assay (AID 1671198). Note: nearly all actives have a fitted effect of over 50% in size. Note: potency is the fitted concentration of half-maximal effect. The essentials:
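P450-Glo proluciferin substrate with CYP2C9 enzyme; 10 min RT preincubation, then NADPH regeneration 1 h at 37C; luciferin detection reagent 20 min RT, luminescence in relative luminescence units.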

Experiment [4] addresses Cytochrome P450 2D6 (Homo sapiens) (UniProt P10635). The experiment is described as follows: Cytochrome P450 Family 2 Subfamily D Member 6 (CYP2D6) small molecule antagonists: luciferase reporter qHTS assay (AID 1671196). Note: nearly all actives have a fitted effect of over 50% in size. Note: potency is the fitted concentration of half-maximal effect. The essentials: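 Quantitative HTS of Tox21 chemicals against CYP2D6 using a luminescent proluciferin substrate. After NADPH addition, 1 h room-temperature reaction; luminescence recorded 20 min post detection reagent.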

For experiment [5], the target named is Cytochrome P450 1A2 (Homo sapiens) (UniProt P05177). The experiment is described as follows: Cytochrome P450 Family 1 Subfamily A Member 2 (CYP1A2) small molecule antagonists: luciferase reporter qHTS assay (AID 1671199). Note: nearly all actives have a fitted effect of over 50% in size. Note: potency is the fitted concentration of half-maximal effect. A digest of the protocol:
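Quantitative high-throughput format using the P450-Glo CYP1A2 system. Reaction initiated by NADPH regeneration solution, 1 h at room temperature, then stopped with detection reagent; luminescence measured 20 min later.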
(In general: Reporter assays use an easily measured gene product as a stand-in for the process of interest.)

Experiment [6] deals with Voltage-gated inwardly rectifying potassium channel KCNH2 (Homo sapiens) (UniProt Q12809). The experiment is described as follows: Human Ether-a-go-go-Related Gene (hERG) channel small molecule antagonists: fluorescence cell-based qHTS assay (AID 1671200). Note: nearly all actives have a fitted effect of over 50% in size. Note: potency is the fitted concentration of half-maximal effect. A digest of the protocol: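 Thallium flux as potassium surrogate: FluxOR II dye loaded 1 h at room temperature into hERG-expressing U2OS cells, then stimulus buffer added after 10 min. Kinetic 480 nm excitation/540 nm emission read, 2 min.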

Experiment [7] deals with Cytochrome P450 3A4 (Homo sapiens) (UniProt P08684). The experiment is described as follows: Cytochrome P450 Family 3 Subfamily A Member 4 (CYP3A4) small molecule antagonists: luciferase reporter qHTS assay (AID 1671201). Note: nearly all actives have a fitted effect of over 50% in size. Note: potency is the fitted concentration of half-maximal effect. A digest of the protocol: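 Recombinant human CYP3A4 converts a proluciferin substrate to luciferin over 1 h at room temperature after NADPH regeneration solution is added (compound preincubated 10 min); detection reagent stops reaction, luminescence read 20 min later as relative units.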

The nature of experiment [8]: Caspase-3/7 induction in CHO-K1 cells by small molecules, qHTS cell viability counter screen (AID 1346979). Note: potency is the fitted concentration of half-maximal effect; nearly all actives have a fitted effect of over 35% in size. The essentials: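 Cytotoxicity counter screen: CellTiter-Fluor added to compound-treated wild-type CHO-K1 cells at 16 h (37C, 5% CO2), fluorescence measured 1 h later; same wells as caspase-3/7 measurement.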
A general note: qHTS replaces the single test concentration by a dilution series.

Experiment [9] can be described thus: Caspase-3/7 induction in HepG2 cells by small molecules, qHTS cell viability counter screen (AID 1346981). Note: nearly all actives have a fitted effect of over 30% in size. Note: potency is the fitted concentration of half-maximal effect. The essentials: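 The parent HepG2 line is plated at 2,000 cells per well and rested 5 hr before compound pinning from DMSO stocks. Following a 16-hr treatment at 37 C, a fluorogenic live-cell substrate (CellTiter-Fluor) reports viability after 1 hr.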
Experiment [10] in a line: Caspase-3/7 induction in CHO-K1 cells by small molecules, qHTS assay (AID 1346980). Note: % is set by controls: 0 for no effect and ±100 for the full control effect; nearly all actives have a fitted effect of over 15% in size. The essentials: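 Wild-type CHO-K1 cells exposed to compounds for 17hr at 37 C, 5% CO2. Caspase-3/7 activity then measured by Caspase-Glo 3/7 luminescence after 30min at room temperature.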
Experiment [11] addresses Nuclear receptor subfamily 1 group I member 2 (Rattus norvegicus) (UniProt Q9R1A7). The experiment is described as follows: Rat pregnane X receptor (rPXR) activation by small molecules, qHTS assay (AID 1346983). Note: % is set by controls: 0 for no effect and ±100 for the full control effect; nearly all actives have a fitted effect of over 20% in size. The following applies: rPXR luciferase reporter cells, One-Glo luminescence, 24 h; max activation: stronger effect = higher value. A digest of the protocol: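 Cell-based rPXR activation assay: rPXR cells, 2,000 per well, rested 5hr at 37 C, then exposed to compounds in DMSO for 24 hr at 37 C. Luciferase activity read by One-Glo luminescence after 30 min at room temperature.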

For experiment [12], the target named is Nuclear receptor subfamily 1 group I member 2 (Homo sapiens) (UniProt O75469). Nature of the experiment: CYP3A4 induction through human pregnane X receptor (PXR) by small molecules, qHTS assay (AID 1346984). Note: potency is the fitted concentration of half-maximal effect; nearly all actives have a fitted effect of over 40% in size. The essentials:
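Human PXR activation is tracked via CYP3A4 promoter-luciferase in DPX-2 (HepG2) cells. Compounds treat cells for 24hr at 37C, and luminescence is read after One-Glo.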

Voltage-gated inwardly rectifying potassium channel KCNH2 (Homo sapiens), sequence (Q12809 whole entry, looked up): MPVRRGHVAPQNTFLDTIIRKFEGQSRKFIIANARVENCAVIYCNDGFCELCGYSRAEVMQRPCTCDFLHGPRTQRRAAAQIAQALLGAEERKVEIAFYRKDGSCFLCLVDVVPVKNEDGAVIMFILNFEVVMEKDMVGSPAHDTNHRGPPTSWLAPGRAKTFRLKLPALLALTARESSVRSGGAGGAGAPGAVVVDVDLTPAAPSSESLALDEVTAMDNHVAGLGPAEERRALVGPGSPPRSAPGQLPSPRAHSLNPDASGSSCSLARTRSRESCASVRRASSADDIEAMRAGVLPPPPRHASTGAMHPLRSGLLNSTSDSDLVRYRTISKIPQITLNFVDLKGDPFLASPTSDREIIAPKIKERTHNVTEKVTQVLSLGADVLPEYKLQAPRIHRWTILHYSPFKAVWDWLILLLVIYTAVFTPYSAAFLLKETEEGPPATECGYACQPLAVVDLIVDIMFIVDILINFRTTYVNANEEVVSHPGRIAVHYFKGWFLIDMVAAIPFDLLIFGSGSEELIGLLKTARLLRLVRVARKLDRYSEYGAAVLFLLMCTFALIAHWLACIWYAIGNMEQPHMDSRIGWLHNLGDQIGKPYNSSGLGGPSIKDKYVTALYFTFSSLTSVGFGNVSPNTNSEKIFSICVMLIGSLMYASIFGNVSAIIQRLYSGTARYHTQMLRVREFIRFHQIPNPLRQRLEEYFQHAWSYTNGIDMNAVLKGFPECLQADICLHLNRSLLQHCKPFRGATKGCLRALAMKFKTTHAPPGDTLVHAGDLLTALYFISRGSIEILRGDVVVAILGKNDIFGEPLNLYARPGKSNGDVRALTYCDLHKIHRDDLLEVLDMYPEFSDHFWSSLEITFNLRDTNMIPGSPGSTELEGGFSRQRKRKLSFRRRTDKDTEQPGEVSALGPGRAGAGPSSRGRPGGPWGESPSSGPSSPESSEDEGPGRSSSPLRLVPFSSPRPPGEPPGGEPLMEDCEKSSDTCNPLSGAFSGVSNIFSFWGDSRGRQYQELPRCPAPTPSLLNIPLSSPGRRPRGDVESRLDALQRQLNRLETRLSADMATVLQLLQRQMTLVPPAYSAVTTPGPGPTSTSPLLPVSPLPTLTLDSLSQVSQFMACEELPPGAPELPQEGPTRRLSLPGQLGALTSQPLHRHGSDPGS
Cytochrome P450 2C19 (Homo sapiens), sequence (P33261 whole entry, looked up): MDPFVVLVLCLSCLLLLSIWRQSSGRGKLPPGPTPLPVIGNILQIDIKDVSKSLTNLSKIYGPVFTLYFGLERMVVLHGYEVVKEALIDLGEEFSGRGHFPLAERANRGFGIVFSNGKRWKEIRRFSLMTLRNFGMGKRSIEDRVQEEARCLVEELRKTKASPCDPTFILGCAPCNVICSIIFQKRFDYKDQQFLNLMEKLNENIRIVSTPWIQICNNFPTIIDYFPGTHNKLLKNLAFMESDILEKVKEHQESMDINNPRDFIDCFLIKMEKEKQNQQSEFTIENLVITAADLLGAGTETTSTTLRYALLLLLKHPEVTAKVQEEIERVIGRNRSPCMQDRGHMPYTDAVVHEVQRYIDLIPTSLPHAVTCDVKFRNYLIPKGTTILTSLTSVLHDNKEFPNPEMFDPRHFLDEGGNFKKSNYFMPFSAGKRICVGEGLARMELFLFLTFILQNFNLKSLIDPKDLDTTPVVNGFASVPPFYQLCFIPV
Nuclear receptor subfamily 1 group I member 2 (Homo sapiens), sequence (O75469 whole entry, looked up): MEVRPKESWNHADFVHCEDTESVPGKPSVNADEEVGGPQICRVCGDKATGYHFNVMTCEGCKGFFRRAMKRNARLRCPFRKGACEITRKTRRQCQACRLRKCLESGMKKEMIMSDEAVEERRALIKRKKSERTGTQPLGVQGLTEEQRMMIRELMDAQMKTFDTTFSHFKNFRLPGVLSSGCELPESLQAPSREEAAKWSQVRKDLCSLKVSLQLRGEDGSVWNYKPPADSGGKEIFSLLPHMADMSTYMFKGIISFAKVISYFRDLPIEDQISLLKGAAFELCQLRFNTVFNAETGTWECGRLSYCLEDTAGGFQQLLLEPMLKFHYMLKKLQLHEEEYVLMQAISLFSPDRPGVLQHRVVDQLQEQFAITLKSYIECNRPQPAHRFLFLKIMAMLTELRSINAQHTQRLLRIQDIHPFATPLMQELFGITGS
Cytochrome P450 2D6 (Homo sapiens), sequence (P10635 whole entry, looked up): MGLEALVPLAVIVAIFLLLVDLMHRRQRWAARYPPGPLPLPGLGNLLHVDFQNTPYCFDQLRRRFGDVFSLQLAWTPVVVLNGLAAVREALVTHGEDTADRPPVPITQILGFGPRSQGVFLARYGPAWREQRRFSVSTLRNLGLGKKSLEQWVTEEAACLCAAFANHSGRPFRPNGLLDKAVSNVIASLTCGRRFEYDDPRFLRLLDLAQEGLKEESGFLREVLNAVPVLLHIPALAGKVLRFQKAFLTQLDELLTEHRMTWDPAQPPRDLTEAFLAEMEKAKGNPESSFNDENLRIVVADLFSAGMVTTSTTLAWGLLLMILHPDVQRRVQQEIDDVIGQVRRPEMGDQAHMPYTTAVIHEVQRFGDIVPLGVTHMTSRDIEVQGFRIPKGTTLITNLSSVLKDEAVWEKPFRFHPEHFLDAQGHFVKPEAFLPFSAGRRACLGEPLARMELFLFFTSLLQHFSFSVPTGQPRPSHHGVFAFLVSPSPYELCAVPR
Cytochrome P450 3A4 (Homo sapiens), sequence (P08684 whole entry, looked up): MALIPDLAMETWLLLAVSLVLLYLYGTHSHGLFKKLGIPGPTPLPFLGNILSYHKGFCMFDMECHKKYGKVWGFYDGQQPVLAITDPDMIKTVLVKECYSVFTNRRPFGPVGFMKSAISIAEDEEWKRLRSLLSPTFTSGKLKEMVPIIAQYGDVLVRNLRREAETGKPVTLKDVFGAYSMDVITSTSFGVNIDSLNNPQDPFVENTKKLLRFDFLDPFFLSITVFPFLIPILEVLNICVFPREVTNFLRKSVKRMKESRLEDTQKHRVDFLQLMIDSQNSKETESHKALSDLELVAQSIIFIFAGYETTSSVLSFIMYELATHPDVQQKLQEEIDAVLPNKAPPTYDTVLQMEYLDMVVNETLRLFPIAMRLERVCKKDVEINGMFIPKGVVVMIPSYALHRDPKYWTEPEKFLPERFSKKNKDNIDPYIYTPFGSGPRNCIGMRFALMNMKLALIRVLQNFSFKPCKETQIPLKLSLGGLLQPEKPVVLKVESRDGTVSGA
Cytochrome P450 1A2 (Homo sapiens), sequence (P05177 whole entry, looked up): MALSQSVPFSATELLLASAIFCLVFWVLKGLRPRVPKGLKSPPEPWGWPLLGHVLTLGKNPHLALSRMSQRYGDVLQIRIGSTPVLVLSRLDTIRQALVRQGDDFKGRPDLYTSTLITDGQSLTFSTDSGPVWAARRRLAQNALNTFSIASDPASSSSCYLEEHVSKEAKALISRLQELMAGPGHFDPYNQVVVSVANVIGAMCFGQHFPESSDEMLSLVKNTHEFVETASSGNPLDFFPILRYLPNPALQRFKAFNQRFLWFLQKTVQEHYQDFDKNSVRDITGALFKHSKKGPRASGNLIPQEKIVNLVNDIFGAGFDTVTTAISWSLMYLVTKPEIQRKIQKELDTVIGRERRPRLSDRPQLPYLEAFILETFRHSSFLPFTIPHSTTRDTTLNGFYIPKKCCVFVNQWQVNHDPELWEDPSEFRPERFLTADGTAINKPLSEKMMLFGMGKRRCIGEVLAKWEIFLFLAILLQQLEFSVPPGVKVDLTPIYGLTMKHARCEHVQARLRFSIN
Cytochrome P450 2C9 (Homo sapiens), sequence (P11712 whole entry, looked up): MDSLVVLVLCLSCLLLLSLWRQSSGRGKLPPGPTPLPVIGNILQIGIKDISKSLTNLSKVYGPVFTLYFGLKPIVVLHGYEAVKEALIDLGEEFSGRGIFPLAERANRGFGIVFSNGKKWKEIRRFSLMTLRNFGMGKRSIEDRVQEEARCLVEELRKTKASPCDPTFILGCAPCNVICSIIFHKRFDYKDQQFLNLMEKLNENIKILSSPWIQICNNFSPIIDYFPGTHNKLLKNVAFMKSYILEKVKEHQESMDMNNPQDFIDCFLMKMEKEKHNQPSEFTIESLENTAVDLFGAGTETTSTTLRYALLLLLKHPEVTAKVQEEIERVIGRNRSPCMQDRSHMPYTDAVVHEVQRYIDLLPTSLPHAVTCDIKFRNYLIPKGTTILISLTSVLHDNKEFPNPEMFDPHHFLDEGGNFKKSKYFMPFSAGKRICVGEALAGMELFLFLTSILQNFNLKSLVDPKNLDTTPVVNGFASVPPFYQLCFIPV
Nuclear receptor subfamily 1 group I member 2 (Rattus norvegicus), sequence (Q9R1A7 whole entry, looked up): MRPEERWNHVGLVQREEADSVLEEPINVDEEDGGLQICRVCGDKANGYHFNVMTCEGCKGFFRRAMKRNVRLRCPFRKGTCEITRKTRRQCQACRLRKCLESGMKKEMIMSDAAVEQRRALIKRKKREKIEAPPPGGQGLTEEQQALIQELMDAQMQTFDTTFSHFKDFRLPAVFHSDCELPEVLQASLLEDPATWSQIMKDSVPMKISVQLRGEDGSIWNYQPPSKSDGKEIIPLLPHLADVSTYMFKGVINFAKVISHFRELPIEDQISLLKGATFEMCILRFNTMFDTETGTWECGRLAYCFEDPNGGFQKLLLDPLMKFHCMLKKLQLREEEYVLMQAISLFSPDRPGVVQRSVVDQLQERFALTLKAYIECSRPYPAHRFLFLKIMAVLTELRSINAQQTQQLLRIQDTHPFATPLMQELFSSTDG

Regarding `CCN(CC)CCOC(=O)C1(C2CCCCC2)CCCCC1`, the Potency in experiment [1] was 8.41 µM (active). The Potency entry in experiment [2] and in [3] was “inactive” in each case.
On to `CN(C)CCCN1c2ccccc2Sc2ccc(C(F)(F)F)cc21`, for which the Potency in [4] is 0.617 µM (active); in experiment [2], 4.36 µM (active); in experiment [5], 3.63 µM (active); in experiment [6], 2.68 µM (active). In addition, the Potency entry in experiment [3] and in [7] was “inactive” throughout.
With `Cc1cc2c(C(C)C)c(O)c(O)c(C=O)c2c(O)c1-c1c(C)cc2c(C(C)C)c(O)c(O)c(C=O)c2c1O`, the Potency was 13.3 µM (active) in [8], 26.6 µM (active) in experiment [9] and 34.7 µM (active) in experiment [3]. Also, the Potency result in experiment [4], in experiment [5], in experiment [6] and in [7] was “inactive” each time.
As to `O=C1NCN(c2ccccc2)C12CCN(CCCC(c1ccc(F)cc1)c1ccc(F)cc1)CC2`, the Potency was 33.5 µM (active) in experiment [8], 26.6 µM (active) in experiment [9] and 0.19 µM (active) in [6]. Besides, the Potency entry in [1], in [5] and in experiment [7] was “inactive” in each case.
On to `CC=O`, for which the Potency in [8] is 4.03 µM (active); in [1], 4.53 µM (active); in experiment [4], 8.34 µM (active); in experiment [5], 37.2 µM (active); in experiment [6] it was 4.57 µM (active). The Potency entry in [9], in experiment [3] and in [7] was “inactive” in each case.
`C[C@]12CC[C@H]3C(=CCc4cc(O)ccc43)[C@@H]1CCC2=O`: the Potency result in experiment [10], in experiment [4] and in experiment [6] was “inactive” throughout. Also, the Potency in [2] is 31.7 µM (active); in [3], 35.6 µM (active); in experiment [5], 35.6 µM (active); in [7] it was 20 µM (active).
In the case of `CC(C)c1cccc(C(C)C)c1N1C(=O)c2ccc(O)cc2C1=O`, the Potency result in experiment [10], in [5] and in experiment [6] was “inactive” in each case. For the same compound, the Potency is 27.3 µM (active) in [1], 31.7 µM (active) in [4], 39.9 µM (active) in experiment [2] and 12.6 µM (active) in [3].
Regarding `CC(C(O)c1ccccc1)N(C)CCOC(c1ccccc1)c1ccccc1` (stereo unspecified), the Potency entry in [10] and in experiment [5] was “inactive” in each case. Moreover, the Potency was 7.5 µM (active) in experiment [1]; 0.174 µM (active) in [4]; 7.76 µM (active) in experiment [2]; 17.4 µM (active) in [3]; 1.69 µM (active) in experiment [6].
Take `CCc1ccc(O)c(C(C)(C)C)c1`: the Potency entry in experiment [10], in [9], in experiment [1], in experiment [4] and in experiment [7] was “inactive” in each case. Further, the Potency in experiment [2] is 17.8 µM (active); in [3] it was 31.7 µM (active); in [5], 35.6 µM (active).
With `CC(NCCC(c1ccccc1)c1ccccc1)c1ccccc1` (stereo unspecified), the Potency in [1] was 6.68 µM (active); in experiment [4] it was 0.219 µM (active); in [2], 4.36 µM (active); in experiment [3], 15.5 µM (active); in [6] it was 1.69 µM (active). Further, in experiment [11], the max activation was -19.7%. Further, in [5], the Potency entry was “inactive”.
Take `CN1CCN(C2Cc3ccccc3Sc3ccc(Cl)cc32)CC1` (stereo unspecified): the Potency is 31.6 µM (active) in [12], 0.347 µM (active) in experiment [4], 11 µM (active) in [2] and 0.848 µM (active) in experiment [6]. Moreover, the Potency entry in experiment [5] is “inactive”.
